Data from PubChem BioAssay (Tox21).
Results filed as inconclusive are left out. Active and inactive are the calls of the source. Unless noted, calls follow the shape of the dose curve; as a rule, active = well fitted curve in the direction sought with a large enough effect in the repeat runs; inconclusive = weak or mixed curves; inactive = flat fitted curve, though single readings scatter.

How the values were obtained:
[1] = qHTS assay to test for compound auto fluorescence at 535 nm (green) in HEK293 cells (AID 720680)
[2] = qHTS assay to test for compound auto fluorescence at 460 nm (blue) in HEK293 cell free culture (AID 720681)
Method in brief: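 Blue fluorescence (Ex 405/Em 460 nm, triamterene-equivalent) was read immediately after pin transfer of compound or DMSO into medium (DMEM, 10% FBS) without cells.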

[3] = qHTS assay to test for compound auto fluorescence at 535 nm (green) in HEK293 cell free culture (AID 720682)
Method in brief: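 Each library compound, or DMSO control, is added by pintool to medium alone, comprising DMEM and 10% FBS. Emission at 535 nm following 485 nm excitation is quantified against fluorescein.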

[4] = qHTS assay to test for compound auto fluorescence at 590 nm (red) in HEK293 cell free culture (AID 720683)
Method in brief: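 Red-channel autofluorescence of compounds in culture medium (DMEM, 10% FBS), no cells, measured at 540/590 nm. Rose Bengal sodium is the reference fluorophore for equivalence.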

[5] = qHTS assay to test for compound auto fluorescence at 590 nm (red) in HepG2 cell free culture (AID 720684)
Method in brief: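 Steps: dispense MEM/10% FBS medium, no cells; pin compound or DMSO vehicle; read red channel, Ex/Em 540/590 nm. Output given as Rose Bengal sodium equivalents.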

[6] = qHTS assay to test for compound auto fluorescence at 460 nm (blue) in HepG2 cell free culture (AID 720685)
Method in brief: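 Compound (23 nL) or DMSO pinned into cell-free MEM with 10% FBS; blue fluorescence read at 405/460 nm excitation/emission, expressed as auto-fluorescence equivalency to triamterene.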

[7] = qHTS assay to test for compound auto fluorescence at 535 nm (green) in HepG2 cell free culture (AID 720686)
[8] = qHTS assay to test for compound auto fluorescence at 460 nm (blue) in HepG2 cells (AID 720687)
Method in brief: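 Blue-channel autofluorescence (Ex/Em 405/460 nm, triamterene-equivalent) was measured after 1 hr compound exposure at 37 C, 5% CO2. Cells were HepG2, plated overnight at 37 C in MEM plus 10% FBS.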

[9] = biological target: Glucocorticoid receptor (Homo sapiens) (UniProt P04150); assay: qHTS assay to identify small molecule agonists of the glucocorticoid receptor (GR) signaling pathway (AID 720691; active = well fitted activation curve with a large enough effect in the signal ratio in the repeat runs, not every such curve was filed as active; the % refers to the signal ratio)
Glucocorticoid receptor (Homo sapiens), sequence (P04150 whole entry, looked up): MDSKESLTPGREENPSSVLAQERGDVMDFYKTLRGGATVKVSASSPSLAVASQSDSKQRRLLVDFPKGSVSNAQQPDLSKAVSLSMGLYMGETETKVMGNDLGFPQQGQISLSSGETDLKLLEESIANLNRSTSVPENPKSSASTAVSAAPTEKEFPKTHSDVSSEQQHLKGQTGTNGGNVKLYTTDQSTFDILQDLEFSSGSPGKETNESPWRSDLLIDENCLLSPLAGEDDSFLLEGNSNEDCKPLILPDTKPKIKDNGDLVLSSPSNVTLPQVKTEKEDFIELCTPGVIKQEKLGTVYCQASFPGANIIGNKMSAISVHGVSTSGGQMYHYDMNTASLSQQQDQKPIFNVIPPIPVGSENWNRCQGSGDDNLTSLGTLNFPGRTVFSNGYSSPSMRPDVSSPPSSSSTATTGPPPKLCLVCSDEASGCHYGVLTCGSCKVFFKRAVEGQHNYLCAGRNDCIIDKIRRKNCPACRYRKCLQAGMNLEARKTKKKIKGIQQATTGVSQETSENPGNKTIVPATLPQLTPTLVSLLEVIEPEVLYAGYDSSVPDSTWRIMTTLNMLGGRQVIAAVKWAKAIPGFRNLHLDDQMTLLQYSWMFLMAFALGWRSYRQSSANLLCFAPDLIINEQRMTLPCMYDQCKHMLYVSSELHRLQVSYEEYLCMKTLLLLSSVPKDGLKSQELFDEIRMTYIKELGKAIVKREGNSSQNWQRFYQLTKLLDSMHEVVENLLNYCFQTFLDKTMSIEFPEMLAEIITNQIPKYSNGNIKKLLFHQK
Method in brief: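 qHTS in GR-bla HeLa cells: 4 h settling at 37 C/5% CO2, 18 h compound incubation at 37 C, 2 h LiveBLAzer B/G FRET substrate at room temperature, fluorescence intensity measured.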

[10] = biological target: Glucocorticoid receptor (Homo sapiens) (UniProt P04150); assay: qHTS assay to identify small molecule antagonists of the glucocorticoid receptor (GR) signaling pathway (AID 720692; active = well fitted inhibition curve with a large enough effect in the signal ratio in the repeat runs, not every such curve was filed as active; the % refers to the signal ratio)
Method in brief: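 Inhibition of glucocorticoid signalling is measured in HeLa cells with a GRE-controlled beta-lactamase reporter; cells are co-treated with compound and 5 nM dexamethasone (final) for 18 h before FRET substrate readout.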

Measured: Potency

CC(C)(C1CCC(O)CC1)C1CCC(O)CC1 (centres undefined)
inactive: [1] | [2] | [3] | [4] | [5] | [6]

CC(C)(C)NC[C@H](O)c1ccc(O)cc1Cl
not listed: [8] | [9] | [10]
inactive: all other assays above

C#CCOC(=O)/C=C(C)/C=C/CC(C)CCCC(C)C (centres undefined)
not listed: [10]
inactive: all other assays above

CC(C)(C)C(=O)Cl
inactive: all assays above

Cn1c(N)nc2c3cccnc3ccc21
not listed: [9] | [10]
inactive: all other assays above

O=C1C2CC=CCC2C(=O)N1SC(Cl)(Cl)Cl (centres undefined)
not listed: [9] | [10]
inactive: all other assays above

Cc1ccc(S(=O)(=O)N[C@@H](CCCCN)C(=O)CCl)cc1
not listed: [10]
inactive: all other assays above

O=C(O)C(Cl)Br (centres undefined)
not listed: [10]
inactive: all other assays above

CCOC(=O)C(Cl)Cc1cc(-n2nc(C)n(C(F)F)c2=O)c(F)cc1Cl (centres undefined)
not listed: [10]
inactive: all other assays above

ClC(Cl)(Cl)Cl
not listed: [9] | [10]
inactive: all other assays above

OCC(Cl)CCl (centres undefined)
not listed: [10]
inactive: all other assays above

Clc1ccc(C(Cl)(Cl)Cl)cn1
inactive: all assays above

O=S1(=O)OCCO1
not listed: [10]
inactive: all other assays above

COP(=O)(OC)O/C(C)=C/C(=O)N(C)C
not listed: [9] | [10]
inactive: all other assays above

CC(C)[C@]12CC(=O)[C@H](C)[C@H]1C2
not listed: [9] | [10]
inactive: all other assays above

CN1C(=O)COc2c(C(=O)NC3CN4CCC3CC4)cc(Cl)cc21 (centres undefined)
not listed: [9] | [10]
inactive: all other assays above

COC(=O)[C@@H](N)CCCN/C(N)=N/[N+](=O)[O-]
not listed: [10]
inactive: all other assays above

O=C(Cl)c1ccccc1
not listed: [8] | [9] | [10]
inactive: all other assays above

CCCCCCCCSC(=O)Oc1cc(Cl)nnc1-c1ccccc1
not listed: [9] | [10]
inactive: all other assays above

CS(=O)(=O)Cl
not listed: [9] | [10]
inactive: all other assays above

CCNP(=S)(OC)O/C(C)=C/C(=O)OC(C)C (centres undefined)
inactive: all assays above

BrCC1CO1 (centres undefined)
inactive: all assays above

BrCc1ccc(Br)cc1
not listed: [8] | [9] | [10]
inactive: all other assays above

C=C1C[C@@H]2[C@H](CC[C@]3(C)C(=O)CC[C@@H]23)[C@@]2(C)C=CC(=O)C=C12
not listed: [9] | [10]
inactive: all other assays above

c1ccc2c(c1)CCNC2
not listed: [9] | [10]
inactive: all other assays above

CCCCOC(C)=O
not listed: [8] | [9] | [10]
inactive: all other assays above

CC(Cl)(Cl)Cl
not listed: [9] | [10]
inactive: all other assays above

CCN[C@@H](C)Cc1cccc(C(F)(F)F)c1
not listed: [10]
inactive: all other assays above

O=C(NC(=O)c1c(F)cccc1F)Nc1cc(Cl)c(F)c(Cl)c1F
not listed: [10]
inactive: all other assays above

CCC1(c2ccccc2)CCC(=O)NC1=O (centres undefined)
not listed: [8] | [9] | [10]
inactive: all other assays above

CC(C)N(Cc1ccccc1)C(=O)C(C)(C)C
not listed: [9] | [10]
inactive: all other assays above

CC[C@@H](CO)NC(=O)[C@@H]1C=C2c3cccc4[nH]cc(c34)C[C@H]2N(C)C1
not listed: [10]
inactive: all other assays above

NC1(c2ccccc2)CCCCC1
not listed: [9] | [10]
inactive: all other assays above

C=CCCC#N
inactive: all assays above

Cc1cc(OC(=O)N(C)C)nn1C(=O)N(C)C
not listed: [9] | [10]
inactive: all other assays above

O=C(O)c1c(Cl)ccc2cc(Cl)cnc12
not listed: [10]
inactive: all other assays above

C=CCN1CC[C@]23CCCC[C@H]2[C@H]1Cc1ccc(O)cc13
not listed: [10]
inactive: all other assays above

CCN(CC)CCOC(=O)C(O)(c1ccccc1)c1ccccc1
not listed: [10]
inactive: all other assays above

CC(C)(N)Cc1ccc(Cl)cc1
not listed: [9] | [10]
inactive: all other assays above

O=c1[nH]c2ccccc2o1
not listed: [5] | [10]
inactive: all other assays above

C=CCc1cc(OC)c2c(c1)OCO2
not listed: [5] | [10]
inactive: all other assays above

N#CC(Br)(Br)C(N)=O
not listed: [5] | [9] | [10]
inactive: all other assays above

CCCCS(=O)(=O)Cl
not listed: [6] | [10]
inactive: all other assays above

CCCCCCC(=O)CCCCCC/C=C/C[C@@H](O)[C@H](O)[C@@](N)(CO)C(=O)O
not listed: [6] | [7]
inactive: all other assays above

CN(C)CCc1c[nH]c2cccc(OP(=O)(O)O)c12
inactive: [1] | [2] | [3] | [4] | [6] | [7]

CCCCCCCCBr
not listed: [6]
inactive: all other assays above

NCCOS(=O)(=O)O
not listed: [7]
inactive: all other assays above

CNC(=O)NC(O)C(Cl)(Cl)Cl (centres undefined)
not listed: [6] | [9] | [10]
inactive: all other assays above

NNCc1ccccc1
not listed: [5] | [10]
inactive: all other assays above

CCOC(=O)CC(SP(=S)(OC)OC)C(=O)OCC (centres undefined)
not listed: [5] | [8]
inactive: all other assays above

CCOC(=O)N(C)N=O
not listed: [6]
inactive: all other assays above

CCN(CCO)CCO
not listed: [6]
inactive: all other assays above

CCNc1nc(Cl)nc(NC(C)(C)C)n1
not listed: [5] | [7] | [10]
inactive: all other assays above

CC(C)NCC(O)c1ccc([N+](=O)[O-])cc1 (centres undefined)
not listed: [6]
inactive: all other assays above

CNC(=O)Oc1cc(C)c(N(C)C)c(C)c1
not listed: [6]
inactive: all other assays above

C[C@H]1CCCC(=O)CCC/C=C/c2cc(O)cc(O)c2C(=O)O1
not listed: [6] | [9] | [10]
inactive: all other assays above
